Data as given in publication PMC5540273 (PLoS ONE, 2017).

What follows are compounds tested on T1, p38-gamma. Settings: concentration: 1 μM, replicates: in singlicate; n = 1.
T1 construct: gene MAPK12
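Further: KINOMEscan kinase panel screen.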

| SMILES | %Inh [%] |
| --- | --- |
| NS(=O)(=O)c1cccc(N/C=C2\C(=O)Nc3ccc(S(=O)(=O)Cc4c(Cl)cccc4Cl)cc32)c1 [GSK398099] | 7 |
| CS(=O)(=O)CCNCc1nc(-c2ccc3ncnc(Nc4ccc5c(cnn5Cc5ccccc5)c4)c3c2)cs1.Cl.Cl [GW569716] | 0 |
| O=C(Nc1n[nH]c2nc(-c3cccs3)c(Br)cc12)C1CCCC1 [SB-743341] | 13 |
| COC(=O)c1cccc(NC(=O)NC2CCN(c3ccnc(Nc4ccc(F)cc4)n3)C2)c1 (stereo not shown) [GSK1379725] | 0 |
| CN1c2ccc(-c3ccc(C(N)=O)cc3)cc2-c2[nH]ncc2S1(=O)=O | 0 |
| O=C(Nc1n[nH]c2nc(-c3cccs3)c(Br)cc12)C1CC1 [SB-735297] | 0 |
| CS(=O)(=O)CCNCc1nc(-c2ccc3ncnc(Nc4ccc(OCc5ccccc5)c(Cl)c4)c3c2)cs1.Cl [GW582764] | 0 |
| CNc1nc(-c2ccc3c(N)n[nH]c3c2)cc(N2C[C@@H](C(=O)Nc3ccccc3)CC[C@H]2C)n1 [GSK2298859] | 0 |
| COC(=O)c1cccc(NC(=O)NC2CCN(c3ccnc(Nc4ccc(OC)cc4)n3)C2)c1 (stereo not shown) [GSK1379746] | 0 |
| Cc1ccc(NC(=O)Nc2ccc(Cl)cc2)cc1-c1ccc(C(=O)Nc2ccncc2)cc1 [GSK1398472] | 23 |
